Reference: PubChem BioAssay AID1159580 (chemical genetic matrix, 2015)
Among all 5,500 compounds or so, about 2,000 (36%) were called active. Another 18% or so got no clear call; they are omitted. Cut-off read from the data, not from the text of the source: active = normalized growth mostly below about 0.91 (no sharp cut-off); inconclusive = no clear call, values can overlap the other calls; inactive = mostly above about 0.92. Some of the results follow.

Experiment: chemical genetic growth profiling, strain panel (AID 1159580);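 note: tested at 20 µM; growth read once vehicle control cultures reached saturation at 30 °C; 1 = growth at the plate median or of vehicle wells; lower values mean less growth of the strain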
Settings: growth OD
[1] = S. cerevisiae deletion strains, locus YDL101C, strain DUN1, active compounds read low
[2] = S. cerevisiae deletion strains, locus YHR030C, strain SLT2, active compounds read low
[3] = S. cerevisiae deletion strains, locus YAL013W, strain DEP1, active compounds read low
[4] = S. cerevisiae deletion strains, locus YBR229C, strain ROT2, active compounds read low
[5] = S. cerevisiae deletion strains, locus YDR150W, strain NUM1, active compounds read low
[6] = S. cerevisiae deletion strains, locus YEL061C, strain CIN8, active compounds read low
[7] = S. cerevisiae deletion strains, locus YGR078C, strain PAC10, active compounds read low
[8] = S. cerevisiae deletion strains, locus YGR229C, strain SMI1, active compounds read low
[9] = S. cerevisiae deletion strains, locus YHR087W, strain rtc3, active compounds read low
[10] = S. cerevisiae deletion strains, locus YJR043C, strain POL32, active compounds read low
[11] = S. cerevisiae deletion strains, locus YJR075W, strain HOC1, active compounds read low
[12] = S. cerevisiae deletion strains, locus YLR039C, strain RIC1, active compounds read low
[13] = S. cerevisiae deletion strains, locus YLR058C, strain SHM2 (second series), active compounds read low
[14] = S. cerevisiae deletion strains, locus YLR085C, strain ARP6, active compounds read low
[15] = S. cerevisiae deletion strains, locus YLR262C, strain YPT6, active compounds read low
[16] = S. cerevisiae deletion strains, locus YML094W, strain GIM5, active compounds read low
[17] = S. cerevisiae deletion strains, locus YMR219W, strain ESC1, active compounds read low
[18] = S. cerevisiae deletion strains, locus YMR263W, strain SAP30, active compounds read low
[19] = S. cerevisiae deletion strains, locus YNL153C, strain GIM3, active compounds read low
[20] = S. cerevisiae deletion strains, locus YNL298W, strain CLA4 (second series), active compounds read low
[21] = S. cerevisiae deletion strains, locus YNL322C, strain KRE1, active compounds read low
[22] = S. cerevisiae deletion strains, locus YNR030W, strain Alg12, active compounds read low
[23] = S. cerevisiae deletion strains, locus YPL055C, strain LGE1, active compounds read low
[24] = S. cerevisiae deletion strains, locus YPL241C, strain CIN2, active compounds read low
[25] = S. cerevisiae deletion strains, locus YPR135W, strain CTF4, active compounds read low

Measured: normalized growth

Cc1onc(-c2c(F)cccc2Cl)c1C(=O)ON=C1C2CC3CC(C2)CC1C3
active: S. cerevisiae deletion strains, locus YBL105C, strain PKC1, active compounds read low 1.11 [resistant] | S. cerevisiae deletion strains, locus YBR135W, strain CKS1, active compounds read low 1.09 [resistant] | S. cerevisiae deletion strains, locus YBR136W, strain MEC1, active compounds read low 1.08 [resistant] | S. cerevisiae deletion strains, locus YBR160W, strain CDC28, active compounds read low 1.08 [resistant] | S. cerevisiae deletion strains, locus YDL017W, strain CDC7, active compounds read low 1.08 [resistant] | S. cerevisiae deletion strains, locus YDL028C, strain MPS1, active compounds read low 1.08 [resistant] | S. cerevisiae deletion strains, locus YDL108W, strain KIN28, active compounds read low 1.09 [resistant] | S. cerevisiae deletion strains, locus YDR226W, strain ADK1, active compounds read low 1.06 [resistant] | S. cerevisiae deletion strains, locus YFR003C, strain YPI1, active compounds read low 1.09 [resistant] | S. cerevisiae deletion strains, locus YIL147C, strain SLN1, active compounds read low 1.1 [resistant] | S. cerevisiae deletion strains, locus YKL193C, strain SDS22, active compounds read low 1.08 [resistant] | S. cerevisiae deletion strains, locus YLR113W, strain HOG1, active compounds read low 0.816 | S. cerevisiae deletion strains, locus YMR001C, strain CDC5, active compounds read low 1.07 [resistant] | S. cerevisiae deletion strains, locus YNL006W, strain LST8, active compounds read low 1.1 [resistant] | S. cerevisiae deletion strains, locus YNL161W, strain CBK1, active compounds read low 1.08 [resistant] | S. cerevisiae deletion strains, locus YNL222W, strain SSU72, active compounds read low 1.1 [resistant] | S. cerevisiae deletion strains, locus YOR329C, strain SCD5, active compounds read low 1.1 [resistant] | S. cerevisiae deletion strains, locus YPL209C, strain IPL1, active compounds read low 1.09 [resistant] | S. cerevisiae deletion strains, locus YPR025C, strain CCL1, active compounds read low 1.1 [resistant]
inactive: S. cerevisiae deletion strains, locus YAR019C, strain CDC15, active compounds read low 1.06 | [1] 0.97 | S. cerevisiae deletion strains, locus YDL132W, strain cdc53, active compounds read low 1.06 | S. cerevisiae deletion strains, locus YDL214C, strain PRR2, active compounds read low 0.955 | S. cerevisiae deletion strains, locus YDR052C, strain DBF4, active compounds read low 0.997 | S. cerevisiae deletion strains, locus YDR054C, strain cdc34, active compounds read low 1.04 | S. cerevisiae deletion strains, locus YDR477W, strain SNF1, active compounds read low 0.965 | S. cerevisiae deletion strains, locus YER123W, strain YCK3, active compounds read low 0.939 | S. cerevisiae deletion strains, locus YER133W, strain GLC7, active compounds read low 0.979 | S. cerevisiae deletion strains, locus YFL009W, strain cdc4, active compounds read low 1.06 | S. cerevisiae deletion strains, locus YFL029C, strain CAK1, active compounds read low 1.07 | S. cerevisiae deletion strains, locus YFR019W, strain FAB1, active compounds read low 0.967 | S. cerevisiae deletion strains, locus YFR028C, strain CDC14, active compounds read low 1.02 | S. cerevisiae deletion strains, locus YGR040W, strain KSS1, active compounds read low 0.953 | S. cerevisiae deletion strains, locus YGR052W, strain FMP48, active compounds read low 0.974 | S. cerevisiae deletion strains, locus YGR092W, strain DBF2, active compounds read low 0.982 | [2] 0.895 | S. cerevisiae deletion strains, locus YHR079C, strain IRE1, active compounds read low 0.967 | S. cerevisiae deletion strains, locus YHR082C, strain KSP1, active compounds read low 0.981 | S. cerevisiae deletion strains, locus YHR205W, strain SCH9, active compounds read low 0.85 | S. cerevisiae deletion strains, locus YJL095W, strain BCK1, active compounds read low 0.968 | S. cerevisiae deletion strains, locus YJL128C, strain PBS2, active compounds read low 1.01 | S. cerevisiae deletion strains, locus YJL157C, strain FAR1, active compounds read low 0.95 | S. cerevisiae deletion strains, locus YJR016C, strain ILV3, active compounds read low 1.04 | S. cerevisiae deletion strains, locus YJR066W, strain TOR1 (second series), active compounds read low 0.924 | S. cerevisiae deletion strains, locus YJR066W, strain TOR1, active compounds read low 0.98 | S. cerevisiae deletion strains, locus YKL048C, strain ELM1, active compounds read low 0.968 | S. cerevisiae deletion strains, locus YKL067W, strain YNK1, active compounds read low 0.974 | S. cerevisiae deletion strains, locus YKL101W, strain HSL1, active compounds read low 0.94 | S. cerevisiae deletion strains, locus YKL203C, strain TOR2, active compounds read low 0.969 | S. cerevisiae deletion strains, locus YLR133W, strain CKI1, active compounds read low 0.951 | S. cerevisiae deletion strains, locus YLR403W, strain SFP1, active compounds read low 0.894 | S. cerevisiae deletion strains, locus YML070W, strain DAK1, active compounds read low 0.934 | S. cerevisiae deletion strains, locus YMR205C, strain PFK2 (second series), active compounds read low 0.971 | S. cerevisiae deletion strains, locus YMR277W, strain FCP1, active compounds read low 1.06 | S. cerevisiae deletion strains, locus YNL020C, strain ARK1, active compounds read low 0.955 | S. cerevisiae deletion strains, locus YNL183C, strain NPR1, active compounds read low 0.917 | S. cerevisiae deletion strains, locus YNL207W, strain RIO2, active compounds read low 1.03 | S. cerevisiae deletion strains, locus YNL307C, strain MCK1 (second series), active compounds read low 0.953 | S. cerevisiae deletion strains, locus YOL078W, strain AVO1, active compounds read low 1.05 | S. cerevisiae deletion strains, locus YOL136C, strain PFK27, active compounds read low 0.933 | S. cerevisiae deletion strains, locus YOR061W, strain CKA2, active compounds read low 0.965 | S. cerevisiae deletion strains, locus YOR119C, strain RIO1, active compounds read low 0.976 | S. cerevisiae deletion strains, locus YOR231W, strain MKK1, active compounds read low 0.9 | S. cerevisiae deletion strains, locus YPL031C, strain PHO85, active compounds read low 0.975 | S. cerevisiae deletion strains, locus YPL153C, strain RAD53, active compounds read low 0.959 | S. cerevisiae deletion strains, locus YPL204W, strain HRR25, active compounds read low 0.931 | S. cerevisiae deletion strains, locus YPL256C, strain CLN2, active compounds read low 0.866 | S. cerevisiae deletion strains, locus YPR106W, strain ISR1, active compounds read low 1.04 | S. cerevisiae deletion strains, locus YPR111W, strain DBF20, active compounds read low 1.06 | S. cerevisiae deletion strains, strain NNK1, active compounds read low 1.03 | S. cerevisiae deletion strains, strain TSCII, active compounds read low 1.04

Cc1onc(-c2c(F)cccc2Cl)c1C(=O)c1ccc(F)cc1
active: [15] 0.787
inactive: [3] 0.939 | [4] 0.98 | [1] 0.991 | [5] 0.963 | [6] 0.979 | [7] 0.973 | [8] 0.969 | [2] 0.696 | [9] 0.959 | S. cerevisiae deletion strains, locus YJL187C, strain SWE1, active compounds read low 0.975 | [10] 0.956 | [11] 0.937 | S. cerevisiae deletion strains, locus YKL190W, strain CNB1, active compounds read low 0.974 | [12] 0.807 | [13] 0.987 | [14] 0.8 | [16] 0.972 | [17] 0.996 | [18] 0.978 | S. cerevisiae deletion strains, locus YMR307W, strain GAS1, active compounds read low 0.708 | [19] 0.973 | [20] 0.93 | [21] 0.97 | [22] 0.949 | [23] 0.929 | [24] 0.964 | [25] 0.817 | S. cerevisiae strains, strain wild type, active compounds read low 0.959

Cc1cc(NC(=O)c2c(-c3c(Cl)cccc3Cl)noc2C)c([N+](=O)[O-])cc1C
inactive: [3] 1.01 | [4] 1.01 | [1] 1.08 | [5] 1.03 | [6] 1 | [7] 1.04 | [8] 0.975 | [2] 1.02 | [9] 0.969 | [10] 1.02 | [11] 1 | [12] 1.04 | [13] 0.983 | [14] 0.999 | [15] 0.967 | [16] 0.992 | [17] 0.992 | [18] 1.04 | [19] 1.04 | [20] 1.04 | [21] 0.981 | [22] 0.975 | S. cerevisiae deletion strains, locus YOL006C, strain TOP1, active compounds read low 0.987 | [23] 0.996 | [24] 1.01 | [25] 0.995
